The record followed here is PubChem BioAssay.

“And” between values parts separate entries of the source, which are not always exact repeats. Equal values may be shown once. Some structures have more than one record in an assay (separate samples or runs), and their calls can disagree. The source made the active and inactive calls. Unless noted, the rule behind the calls is not given here.

A short description of assay [1]: LFS_MB_1R medulloblastoma cell growth inhibition, synergistic combos for chromothripsis tumors, cisplatin or BGB combos (AID 1671452; in the data active = inhibition above about 80%;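 note: cells exposed for 96 hours before readout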). The conditions noted are these: LFS_MB_1R medulloblastoma cells, stronger effect = higher value.
Assay [2] in a line: CRL2098 osteosarcoma cell growth inhibition, synergistic combos for chromothripsis tumors, BGB or cisplatin IC20 combos (AID 1671454; in the data active = inhibition above about 80%;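 note: cells exposed for 96 h before readout; 0% = vehicle DMSO and 100% = killing by high DMSO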). Particulars: CRL2098 osteosarcoma cells, drug combinations, stronger effect = higher value.
Assay [3] can be described thus: HD-MB03 medulloblastoma cell growth inhibition, synergistic combos for chromothripsis tumors, BGB or cisplatin IC20 combos (AID 1671455; in the data active = inhibition above about 83%;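 note: 0% = vehicle DMSO and 100% = high DMSO as cytotoxic control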). Particulars: HD-MB03 medulloblastoma cells, stronger effect = higher value.
Assay [4] is described as follows: UWB1.289 ovarian carcinoma cell growth inhibition, synergistic combos for chromothripsis tumors, BGB or cisplatin combos (AID 1671456; in the data active = inhibition above about 80%;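 note: cells exposed to compound for four days; 0% = vehicle DMSO and 100% = killing by high DMSO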). The conditions noted are these: UWB1.289 ovarian carcinoma cells, stronger effect = higher value.
Assay [5] is described as follows: LFS_MB_2R medulloblastoma cell growth inhibition, synergistic combos for chromothripsis tumors, cisplatin combos (AID 1671457; in the data active = inhibition above about 80%;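 note: cells exposed to compound for four days before readout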). Particulars: LFS_MB_2R medulloblastoma cells, stronger effect = higher value.
The nature of assay [6]: UWB1.289_BRCA1 ovarian cancer growth, cell-based, BGB or cisplatin combinations (AID 1671459; in the data active = inhibition above about 80%). The conditions noted are these: UWB1.289 BRCA1 ovarian carcinoma, drug combinations, stronger effect = higher value.
A short description of assay [7]: human astrocyte viability loss, single and combined drugs, cytotoxicity control for chromothriptic childhood tumor combination screen, cell-based, BGB or cisplatin IC20 combos (AID 1671460; in the data active = inhibition above about 80%;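 note: cells exposed to compounds for 96 hours before viability readout; 0% = vehicle and 100% = killing control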). The conditions noted are these: Human astrocytes, drug combinations, stronger effect = higher value.
Assay [8] can be described thus: circadian clock period modulators, cell-based, LOPAC library, luminescence reporter (AID 2774).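 Note: values are relative to mean of DMSO wells on each plate.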 The conditions noted are these: circadian reporter cells, at 7 µM, actives lie on both sides.
In assay [9] the test system is Hepatitis C virus NS3 helicase. As to the kind of experiment: HCV NS3 helicase inhibitors, primary screen, biochemical, fluorescence polarization, LOPAC1280 library (AID 687035; in the data active = inhibition above about 37%). Particulars: Purified HCV NS3 helicase, Cy5-dT15 ssDNA binding fluorescence polarization; stronger effect = higher value; concentration not given here.
A short description of assay [10]: Cy5 fluorescence quenching or enhancement artefacts, artefact control for HCV NS3 helicase inhibitor project, biochemical, LOPAC1280 (AID 687037). Particulars: Cy5-DNA-NS3h complex fluorescence interference counterscreen.
A short description of assay [11]: inhibitors of Cryptococcus chitosan production, flow cytometry, Cibacron Brilliant Red staining (AID 1347148).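 Note: compound exposure lasted three days at 37 degrees C.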 Particulars: Cryptococcus neoformans chitosan, stronger effect = lower value; at 10 µM unless noted.
Assay [12] is described as follows: phospholipid biosynthesis inhibitors in animal cells, primary screen, cell-based, LOPAC library, screen 4 (AID 1347384). Particulars: phospholipid biosynthesis inhibition screen, at 10 µM.
The nature of assay [13]: viability rescue of complex I mutant cybrids, primary screen, cell-based, galactose medium, ATP luminescence (AID 1645843;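 active = z-score of at least 1.8 in each of two replicates, scored against plate mean and spread of sample wells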;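 note: positive z means more ATP and so rescue of galactose-driven cybrid death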). Particulars: complex I mutant cybrid cells, 72 h, stronger effect = higher value.
Assay [14] can be described thus: hESC survival regulators, cell-based (AID 493140).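 Note: cells exposed to compounds for four days before counting.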 The conditions noted are these: human embryonic stem cell survival screen; stronger effect = higher value.
Assay [15] can be described thus: modulators of glucocorticoid suppression of NF-kB, cell-based, luciferase, IL-1B stimulus, dexamethasone (AID 624486).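 For percent of negative control (+Dex): 100% = mean signal of vehicle control wells on the plate.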 The conditions noted are these: NF-kB luciferase reporter, IL-1B + dexamethasone, luminescence; percent of negative control (+Dex): actives lie on both sides, concentration not given here; z-score: measured here: IL-1B alone, no Dex.
A short description of assay [16]: kinase inhibitors altering Pseudomonas killing of worms, whole organism (AID 651566).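 Note: tested at 14 µM; sign flipped so higher z means a lower ratio.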 The conditions noted are these: C. elegans killed by P. aeruginosa, survival ratio.
Assay [17] is described as follows: activators of macrophage pro-inflammatory response, cell-based, murine, luminescence (AID 652131). Particulars: murine macrophage pro-inflammatory reporter, stronger effect = higher value.
In assay [18] the target is NAD(+) hydrolase SARM1 (Homo sapiens) (UniProt Q6SZW1). Put plainly: SARM1 TIR NADase inhibitors, cell lysate, NAD-Glo luminescence (AID 1508614;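 active = compound whose remaining NAD level is above about 45 nM, limit read from the data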;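 note: higher remaining NAD means stronger inhibition of SARM1 NADase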). Particulars: SAM-TIR HEK293T lysate NADase, at 1 µM, stronger effect = higher value.
Assay [19] is described as follows: liver-stage malaria parasite growth inhibition, primary screen, cell-based, HepG2, luciferase luminescence, HepG2 viability (AID 624349; in the data active = parasite load remaining mostly below about 12%, no sharp cut-off; inactive = mostly above about 10%;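 note: 100% = mean of DMSO negative control wells on the same plate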). Particulars: P. berghei liver stage in HepG2, luciferase luminescence, concentration not given here; parasite load remaining: stronger effect = lower value; viability: measured here: HepG2 viability without parasites.
Assay [20] is described as follows: kinase inhibitors against Plasmodium liver-stage infection, cell-based, known kinase inhibitor set, luminescence, hepatoma host viability (AID 624392).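 Note: infected cells incubated roughly two days before readout.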 Particulars: Plasmodium liver stage in hepatoma cells, luciferase luminescence, concentration not given here; liver cell % of control: measured here: host liver cell viability; parasite % of control: stronger effect = lower value.

Where [21] appears, read: measured here: combination with BGB IC40, at 0.05 µM.
The mark [22] stands for this setting: measured here: combination with cisplatin, at 0.5 µM.
The mark [23] stands for this setting: measured here: combination with cisplatin, at 5 µM.
The mark [24] stands for this setting: measured here: combination with BGB at IC20, at 0.5 µM.
Where [25] appears, read: measured here: combination with cisplatin at IC20, at 0.5 µM.
Where [26] appears, read: measured here: combo with BGB at IC20, at 0.5 µM.
Setting [27] is: measured here: combo with cisplatin at IC20, at 0.5 µM.
Where [28] appears, read: measured here: inhibition with BGB combination, at 0.05 µM.
The mark [29] stands for this setting: measured here: inhibition with cisplatin combination, at 0.05 µM.
Setting [30] is: BGB combination, concentration series, at 5 µM.
Where [31] appears, read: cisplatin combination, concentration series, at 5 µM.
The mark [32] stands for this setting: measured here: combo with BGB IC20, at 0.5 µM.
[33] abbreviates: measured here: combo with cisplatin IC20, at 0.5 µM.

Sequence of NAD(+) hydrolase SARM1 (Homo sapiens) (Q6SZW1 whole entry, looked up): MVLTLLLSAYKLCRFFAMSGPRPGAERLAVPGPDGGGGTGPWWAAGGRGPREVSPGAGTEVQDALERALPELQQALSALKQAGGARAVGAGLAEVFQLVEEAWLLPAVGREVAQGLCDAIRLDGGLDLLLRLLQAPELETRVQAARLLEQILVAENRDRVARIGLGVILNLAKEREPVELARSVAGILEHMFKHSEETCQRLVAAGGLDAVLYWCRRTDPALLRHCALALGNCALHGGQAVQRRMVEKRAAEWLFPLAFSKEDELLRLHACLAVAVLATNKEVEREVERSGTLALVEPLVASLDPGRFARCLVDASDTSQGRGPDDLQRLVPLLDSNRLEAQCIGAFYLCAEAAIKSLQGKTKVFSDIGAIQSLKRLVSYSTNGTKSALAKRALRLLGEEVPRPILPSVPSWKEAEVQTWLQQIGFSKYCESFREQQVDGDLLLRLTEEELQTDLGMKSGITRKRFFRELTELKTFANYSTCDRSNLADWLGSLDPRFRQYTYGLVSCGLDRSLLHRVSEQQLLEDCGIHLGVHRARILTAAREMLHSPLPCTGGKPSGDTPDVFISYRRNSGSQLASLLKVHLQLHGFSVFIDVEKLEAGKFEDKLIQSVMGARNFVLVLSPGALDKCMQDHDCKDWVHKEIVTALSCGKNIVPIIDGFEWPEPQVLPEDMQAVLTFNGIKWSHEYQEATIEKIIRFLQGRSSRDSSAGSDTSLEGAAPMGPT

For `Nc1ccccc1NC(=O)c1ccc(CNc2nccc(-c3cccnc3)n2)cc1`, the inhibition in assay [1] (at 0.5 µM) was 42.2% (inactive); in assay [1] (setting [21]), -27.8%; in assay [1] (setting [22]), 50.9%; in assay [1] (setting [23]) it was 96.3%; in assay [2] (at 0.5 µM) it was -11.6% (inactive); in assay [2] (setting [24]) it was -25.1%. The inhibition in assay [2] (setting [25]) is 19.9%; in assay [3] (at 0.5 µM), 40.8% (inactive); in [3] (setting [26]) it was 31.4%; in assay [3] (setting [27]) it was 76.7%; in assay [4] (at 0.5 µM), 27.8% (inactive); in [4] (setting [28]) it was -18.3%. Also, the inhibition in assay [4] (setting [29]) is -16.7%; in [5] (at 0.5 µM), 36.6% (inactive); in assay [5] (setting [22]), 45.3%; in [5] (setting [23]) it was 98.8%; in assay [6] (setting [30]) it was 114%; in assay [6] (at 0.5 µM), 29.1% (inactive). The inhibition in assay [6] (setting [31]) was 120%; in assay [7] (at 0.5 µM), 24.5% (inactive); in [7] (setting [32]), 21.7%; in assay [7] (setting [33]), 17.1%.

On to `CC1(C)CCC2=C(O1)c1ccccc1C(=O)C2=O`, for which the period change in assay [8] was -0.24 h (inactive). Further, the inhibition in [9] is -5% (inactive); in assay [1] (at 0.5 µM), -13.2% (inactive) and 14.9% (inactive); in [1] (setting [21]), -55.4% and -11.7%; in assay [1] (setting [22]), -25.3% and 44%; in assay [1] (setting [23]), 96.9% and 102%; in [2] (at 0.5 µM), -39.7% (inactive) and -32.9% (inactive). Also, the inhibition in [2] (setting [24]) was -38.5% and -7.72%; in assay [2] (setting [25]), -39.4% and -35%; in assay [3] (at 0.5 µM) it was -12.2% (inactive) and -9.16% (inactive); in assay [3] (setting [26]), 5.55% and -5.28%; in assay [3] (setting [27]), -34.7% and -19.2%; in assay [4] (at 0.5 µM), 12.3% (inactive) and 6.12% (inactive). Further, the inhibition was -2.17% and 7.32% in assay [4] (setting [28]); -10.2% and -8.62% in assay [4] (setting [29]); -21.3% (inactive) and -12.9% (inactive) in assay [5] (at 0.5 µM); -28.3% and -6.61% in assay [5] (setting [22]); 89.1% and 88.9% in assay [5] (setting [23]); 128% and 124% in assay [6] (setting [30]). Moreover, the inhibition in assay [6] (at 0.5 µM) was 0.6% (inactive) and 6.57% (inactive); in assay [6] (setting [31]) it was 129% and 128%; in assay [7] (at 0.5 µM) it was 16.9% (inactive) and 14.6% (inactive); in [7] (setting [32]), 23.9% and 15.8%; in [7] (setting [33]) it was 20.7% and 18.1%. Moreover, the fluorescence ratio (interference) in assay [10] is 1 (inactive). In assay [11], the fold fluorescence was 9.76 [at 206.4 µM] (inactive). In addition, in assay [12], the outcome was inactive. Further, in assay [13], the z-score was -1.29 (inactive).

On to `Clc1ccc(COC(Cn2ccnc2)c2ccc(Cl)cc2Cl)c(Cl)c1` (stereo unspecified), for which, in assay [14], the survival is 33.8 (inactive).

As to `N#Cc1c(NC(=O)c2cccc3ccccc23)sc2c1CCCC2`, the percent of negative control (+Dex) in assay [15] was 130% (inactive). Besides, the z-score is 1.48 in [15], -1.07 (inactive) in assay [16] and -1.04 (inactive) in [17].

`COc1ccc2c(c1)CC[C@@H]1[C@@H]2CC[C@]2(C)[C@@H](NCCCCCCN3C(=O)C=CC3=O)CC[C@@H]12`: in assay [11], the fold fluorescence is 12.8 [at 107.6 µM] (inactive).

As for `C[C@H]1[C@H](O)O[C@@H]2O[C@@]3(C)CC[C@H]4[C@H](C)CC[C@@H]1[C@@]24OO3`, the remaining NAD in [18] is 10 nM (inactive).

Consider `Nc1cccc(-c2cc3c(Oc4cccc(O)c4)ncnc3[nH]2)c1`, for which, in assay [19], the parasite load remaining is 28.2% (inactive) and the viability was found to be 64.3%.

Turning to `CNc1nccc(-c2cccnc2Oc2cc(C(=O)Nc3cccc(C(F)(F)F)c3)ccc2C)n1`, in assay [20], the liver cell % of control is 245% and 255% and 102%; the parasite % of control is 0.405% (inactive) and 0.413% (active) and 75.6% (inactive).

On to `CC(=O)Oc1cc2c(s1)CCN(C(C(=O)C1CC1)c1ccccc1F)C2` (stereo unspecified), for which, in assay [18], the remaining NAD is 10 nM (inactive). Also, the z-score in assay [13] is -1.04 (inactive).

Consider `COc1cc2ncnc(Nc3cccc(Cl)c3)c2cc1OC`, for which the period change in assay [8] was 0.545 h (inactive). In addition, the survival in assay [14] is 138 (inactive). In assay [19], the parasite load remaining is 63.9% (inactive) and the viability amounted to 78.3%. For the same molecule, in assay [9], the inhibition was 0% (inactive). Further, the fluorescence ratio (interference) in assay [10] was 1 (inactive). For the same molecule, the fold fluorescence in assay [11] was 5.72 [at 142 µM] (inactive). Further, the call in [12] was inactive. Further, the z-score in assay [13] is 1.23 (inactive).

`Nc1ccn([C@@H]2O[C@H](CO)[C@@H](O)C2(F)F)c(=O)n1`: in assay [19], the parasite load remaining is 8.34% (inactive) and the viability amounted to 190%. Besides, the z-score in assay [13] is -1.98 (inactive).

For `CC(C)=CCC/C(C)=C/CC/C(C)=C/CSc1ccccc1C(=O)O`, the period change in assay [8] is -0.01 h (inactive).
